Reference: PubChem BioAssay AID1159580 (chemical genetic matrix, 2015)
Out of some 5,500 compounds screened, about 2,000 (36%) were called active. Another 18% or so got no clear call; they are omitted. No stated cut-off is given here; in the data, active means normalized growth mostly below about 0.91 (no sharp cut-off); inconclusive means no clear call, values can overlap the other calls; inactive means mostly above about 0.92. Some of the results follow.

Test: chemical genetic growth profiling, strain panel (AID 1159580);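 further: tested at 20 µM; growth read once vehicle control cultures reached saturation at 30 °C; 1 = growth at the plate median or of vehicle wells; lower values mean less growth of the strain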
Settings: S. cerevisiae deletion strains, growth OD

Measured: normalized growth

O=C(Cc1ccccc1)NO
inactive: locus YAL021C, strain ccr4, hits give low values 0.981 | locus YAL026C, strain drs2, hits give low values 0.983 | locus YAL030W, strain snc1, hits give low values 0.995 | locus YBL061C, strain skt5, hits give low values 0.957 | locus YBR009C, strain hhf1, hits give low values 0.993 | locus YBR023C, strain chs3, hits give low values 0.978 | locus YBR171W, strain sec66, hits give low values 0.96 | locus YBR231C, strain swc5, hits give low values 0.974 | locus YBR279W, strain paf1, hits give low values 0.976 | locus YCL011C, strain gbp2, hits give low values 0.978 | locus YCL016C, strain dcc1, hits give low values 0.96 | locus YCL061C, strain MRC1, hits give low values 0.975 | locus YCL069W, strain vba3, hits give low values 0.979 | locus YCR088W, strain abp1, hits give low values 0.978 | locus YDL005C, strain med2, hits give low values 0.956 | locus YDL040C, strain nat1, hits give low values 0.975 | locus YDR001C, strain nth1, hits give low values 0.972 | locus YDR069C, strain doa4, hits give low values 0.953 | locus YDR137W, strain rgp1, hits give low values 0.976 | locus YDR159W, strain sac3, hits give low values 0.964 | locus YDR195W, strain ref2 0.953 | locus YDR297W, strain sur2, hits give low values 0.987 | locus YDR334W, strain swr1, hits give low values 1.01 | locus YDR335W, strain msn5, hits give low values 0.982 | locus YDR392W, strain spt3, hits give low values 0.993 | locus YEL003W, strain gim4, hits give low values 0.974 | locus YEL037C, strain rad23, hits give low values 0.962 | locus YEL061C, strain CIN8 (second series), hits give low values 0.989 | locus YER015W, strain faa2, hits give low values 0.98 | locus YER016W, strain bim1, hits give low values 0.982 | locus YER111C, strain swi4, hits give low values 0.985 | locus YER155C, strain BEM2 (second series), hits give low values 0.925 | locus YFR010W, strain ubp6, hits give low values 0.983 | locus YGL167C, strain pmr1, hits give low values 0.969 | locus YGL173C, strain kem1, hits give low values 0.979 | locus YGL227W, strain vid30, hits give low values 0.961 | locus YGL240W, strain doc1, hits give low values 0.995 | locus YGL253W, strain hxk2, hits give low values 0.962 | locus YHR013C, strain ard1, hits give low values 0.944 | locus YHR027C, strain rpn1, hits give low values 0.974 | locus YHR142W, strain chs7, hits give low values 0.917 | locus YJL092W, strain hpr5, hits give low values 0.99 | locus YJL095W, strain BCK1 (second series), hits give low values 0.96 | locus YJL115W, strain asf1, hits give low values 0.961 | locus YJL129C, strain trk1, hits give low values 0.954 | locus YJL154C, strain vps35, hits give low values 0.989 | locus YJL164C, strain tpk1, hits give low values 0.977 | locus YJL166W, strain qcr8, hits give low values 0.966 | locus YKL160W, strain elf1, hits give low values 0.944 | locus YKR026C, strain gcn3, hits give low values 0.973 | locus YKR091W, strain srl3, hits give low values 0.973 | locus YLL001W, strain dnm1, hits give low values 0.98 | locus YLL026W, hits give low values 0.97 | locus YLL041C, strain sdh2, hits give low values 0.976 | locus YLR027C, strain aat2, hits give low values 0.973 | locus YLR221C, strain rsa3, hits give low values 0.992 | locus YLR258W, strain gsy2, hits give low values 0.973 | locus YLR262C, strain YPT6 (second series), hits give low values 0.978 | locus YLR320W, strain mms22, hits give low values 0.952 | locus YLR342W, strain FKS1, hits give low values 0.98 | locus YLR357W, strain rsc2, hits give low values 0.938 | locus YLR370C, strain arc18, hits give low values 0.981 | locus YLR384C, strain iki3, hits give low values 0.961 | locus YML120C, strain ndi1, hits give low values 0.981 | locus YMR058W, strain fet3, hits give low values 0.984 | locus YMR125W, strain sto1, hits give low values 0.963 | locus YMR129W, hits give low values 0.973 | locus YMR205C, strain PFK2, hits give low values 0.992 | locus YMR231W, strain pep5, hits give low values 0.975 | locus YNL071W, strain lat1, hits give low values 0.965 | locus YNL209W, strain ssb2, hits give low values 0.984 | locus YNL248C, strain rpa49, hits give low values 0.95 | locus YNL322C, strain KRE1 (second series), hits give low values 0.949 | locus YNR049C, strain mso1, hits give low values 0.983 | locus YOR001W, strain rrp6, hits give low values 1 | locus YOR070C, strain gyp1, hits give low values 0.98 | locus YOR080W, strain dia2, hits give low values 0.94 | locus YOR083W, strain WHI5, hits give low values 0.928 | locus YOR106W, strain vam3, hits give low values 0.939 | locus YOR265W, strain rbl2, hits give low values 0.976 | locus YOR270C, strain vph1, hits give low values 0.936 | locus YOR290C, strain snf2, hits give low values 0.969 | locus YPL051W, strain arl3, hits give low values 0.972 | locus YPL078C, strain atp4, hits give low values 0.97 | locus YPL106C, strain sse1, hits give low values 0.949 | locus YPL240C, strain hsp82, hits give low values 0.963
